PubChem BioAssay
Values joined by “and” are separate entries in the source; they are usually repeats but may differ in a detail not shown here. Identical values can stand only once. Inconclusive results are not listed. Active and inactive are the calls of the source.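 The calls were made as follows, unless noted: active = GFP signal, as percent of the solvent control, above the screen mean plus 3 SD, about 149; inconclusive = no reading because the compound's own fluorescence upset strain identification; inactive = the rest.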

Assays:
[1] = rapamycin-like changes in RPL19A-GFP expression – cell-based, S. cerevisiae, multiplex flow cytometry, primary screen (AID 1862; in the data active = percent of DMSO control GFP below about 86%;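 also: lower values mimic rapamycin by blocking the RPL19A rise seen in DMSO cells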); settings: S. cerevisiae RPL19A-GFP strain, flow cytometry fluorescence, 3 h; at 10 µM; stronger effect = lower value
[2] = TOR pathway GLN3 branch reporter MEP2-GFP changes – S. cerevisiae, multiplex flow cytometry, primary screen (AID 1867;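 active = GFP response, as percent of the DMSO control, above the screen-wide mean plus 3 SD, about 139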;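 also: median GFP channel fluorescence of barcode-gated MEP2-GFP cells measured by flow cytometry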); settings: S. cerevisiae MEP2-GFP strain, 3 h, at 10 µM, stronger effect = higher value, 100% means same as DMSO wells
[3] = TOR pathway RTG branch CIT2 reporter changes – S. cerevisiae, GFP fusion, multiplex flow cytometry, primary screen (AID 1870;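 active = percent response above a set limit, the screen-wide mean plus 3 SD, cut at about 130% in these data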;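 also: barcoded CIT2-GFP strain pooled with four other GFP strains with rapamycin as positive control; median GFP fluorescence per well over plate mean of DMSO wells so 100% = DMSO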); settings: S. cerevisiae CIT2-GFP expression, 3 h, at 10 µM, stronger effect = higher value
[4] = TOR pathway LAP4-GFP level changes – S. cerevisiae, multiplex flow cytometry, primary screen (AID 1873); settings: S. cerevisiae LAP4-GFP expression, 3 h, at 10 µM, stronger effect = higher value
[5] = yeast AGP1-GFP level changes, GLN3 branch – cell-based, multiplex flow cytometry, S. cerevisiae, primary screen (AID 1887;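 active = GFP signal above the screen-wide mean plus 3 SD, that is over about 124.5% of the solvent control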;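 also: AGP1-GFP fusion strain of S. cerevisiae within a five-strain barcoded multiplex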); settings: 3 h, at 10 µM, stronger effect = higher value
[6] = reduced mouse 2C T cell binding to pMHC/ICAM-1 vesicles – MLPCN validation set, flow cytometry, LFA-1/ICAM-1 modulator project, pilot screen (AID 2523;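 active = response below a set limit, under 55% cells CD8-positive and vesicle-bound, and CD8 cells' 90th-percentile brightness under 279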;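 as to vesicle binding response: mean PE anti-B7-1 fluorescence of CD8+ cells relative to row control; 100% = QL9-loaded vesicles with DMSO vehicle in the same plate row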); settings: 2C mouse CD8+ T cells, at 7 µM, stronger effect = lower value; double positive events: measured here: CD8+/vesicle+ event percentage
[7] = biological target: Integrin beta-1 (Homo sapiens) + Integrin alpha-4 (Homo sapiens) (UniProt P13612+P05556); test: alpha4beta1 integrin LIBS antibody binding reduction – U937 cells, HUTS-21 mAb, flow cytometry, validation set, VLA-4 allosteric modulator project, pilot screen (AID 2674;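 active = inhibition above 50%, about 3 SD of the validation set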;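 also: antibody binding induced by the VLA-4 ligand LDV present at three times its Kd; 0% = LDV ligand with antibody and no compound and 100% = antibody without LDV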); settings: HUTS-21 LIBS mAb binding, at 6.7 µM, stronger effect = higher value, binding induced by LDV ligand
Chain of Integrin beta-1 (Homo sapiens) + Integrin alpha-4 (Homo sapiens) (P05556 whole entry, looked up): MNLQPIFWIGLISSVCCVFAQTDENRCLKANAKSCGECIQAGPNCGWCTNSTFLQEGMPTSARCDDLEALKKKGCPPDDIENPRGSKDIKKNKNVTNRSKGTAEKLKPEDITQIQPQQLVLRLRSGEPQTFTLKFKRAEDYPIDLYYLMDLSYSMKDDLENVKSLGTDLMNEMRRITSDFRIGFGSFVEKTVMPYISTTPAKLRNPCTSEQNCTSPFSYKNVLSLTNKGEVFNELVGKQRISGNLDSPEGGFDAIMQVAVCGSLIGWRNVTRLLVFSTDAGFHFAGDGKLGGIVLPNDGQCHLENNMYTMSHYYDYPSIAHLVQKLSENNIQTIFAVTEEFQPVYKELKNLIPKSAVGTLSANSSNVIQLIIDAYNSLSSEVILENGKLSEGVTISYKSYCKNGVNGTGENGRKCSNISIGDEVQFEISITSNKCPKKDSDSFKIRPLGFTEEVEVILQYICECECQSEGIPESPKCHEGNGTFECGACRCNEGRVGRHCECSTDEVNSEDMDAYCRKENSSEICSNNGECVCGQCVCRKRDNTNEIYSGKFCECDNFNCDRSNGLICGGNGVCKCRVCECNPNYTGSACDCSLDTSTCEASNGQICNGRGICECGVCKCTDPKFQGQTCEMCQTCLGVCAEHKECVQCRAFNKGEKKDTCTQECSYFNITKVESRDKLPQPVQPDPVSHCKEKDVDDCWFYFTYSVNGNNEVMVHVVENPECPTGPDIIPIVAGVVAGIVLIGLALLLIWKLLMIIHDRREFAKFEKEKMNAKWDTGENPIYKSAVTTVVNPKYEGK
Chain of Integrin beta-1 (Homo sapiens) + Integrin alpha-4 (Homo sapiens) (P13612 whole entry, looked up): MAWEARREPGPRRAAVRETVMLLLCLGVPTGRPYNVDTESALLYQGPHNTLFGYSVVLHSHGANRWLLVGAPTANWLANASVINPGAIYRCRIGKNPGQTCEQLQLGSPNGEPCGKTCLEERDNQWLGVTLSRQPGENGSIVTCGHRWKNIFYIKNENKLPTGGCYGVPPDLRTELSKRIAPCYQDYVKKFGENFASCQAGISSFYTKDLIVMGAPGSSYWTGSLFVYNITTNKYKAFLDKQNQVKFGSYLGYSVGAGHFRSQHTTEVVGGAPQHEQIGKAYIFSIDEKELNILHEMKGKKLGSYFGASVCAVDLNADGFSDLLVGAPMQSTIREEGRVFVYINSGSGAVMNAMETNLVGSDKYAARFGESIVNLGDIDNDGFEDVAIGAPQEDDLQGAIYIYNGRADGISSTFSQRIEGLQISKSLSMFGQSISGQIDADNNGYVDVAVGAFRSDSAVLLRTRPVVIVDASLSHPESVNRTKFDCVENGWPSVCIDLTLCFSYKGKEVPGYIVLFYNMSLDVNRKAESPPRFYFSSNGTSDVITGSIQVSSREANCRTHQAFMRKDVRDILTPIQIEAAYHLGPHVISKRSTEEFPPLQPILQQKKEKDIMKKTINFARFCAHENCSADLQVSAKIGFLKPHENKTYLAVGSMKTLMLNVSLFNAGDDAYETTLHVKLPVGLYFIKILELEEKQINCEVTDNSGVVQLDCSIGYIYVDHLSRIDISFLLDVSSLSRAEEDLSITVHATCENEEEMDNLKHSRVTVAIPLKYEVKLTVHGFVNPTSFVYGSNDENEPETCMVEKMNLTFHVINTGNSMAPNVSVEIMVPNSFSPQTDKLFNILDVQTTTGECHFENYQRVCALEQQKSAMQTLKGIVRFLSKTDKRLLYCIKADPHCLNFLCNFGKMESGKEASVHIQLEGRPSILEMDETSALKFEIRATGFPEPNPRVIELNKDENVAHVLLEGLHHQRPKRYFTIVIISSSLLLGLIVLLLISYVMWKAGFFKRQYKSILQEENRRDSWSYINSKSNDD

[8] = calorie-restriction mimetic ROS inhibitors, yeast – validation compound set, pilot screen (AID 2706;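 active = superoxide response below 65% of plate, a cut near 3 SD across the whole screen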;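 also: yeast exposed to compound for one week at 30 degrees C before staining; 100% = mean of all compound wells on the same plate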); settings: S. cerevisiae aging, superoxide DHE fluorescence; at 10 µM; stronger effect = lower value
[9] = biological target: Beta-adrenergic receptor kinase 1 (Homo sapiens) (UniProt P25098); test: GRK2 binders displacing RNA aptamer, biochemical, validation, human GRK2, bead flow cytometry (AID 488806;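 active = aptamer binding inhibition above 30%, about 3 SD of noise from non-fluorescent compounds; inactive = inhibition at or below 30%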); settings: bead-bound GRK2, FAM-aptamer displacement, at 10 µM, stronger effect = higher value
Chain of Beta-adrenergic receptor kinase 1 (Homo sapiens) (P25098 whole entry, looked up): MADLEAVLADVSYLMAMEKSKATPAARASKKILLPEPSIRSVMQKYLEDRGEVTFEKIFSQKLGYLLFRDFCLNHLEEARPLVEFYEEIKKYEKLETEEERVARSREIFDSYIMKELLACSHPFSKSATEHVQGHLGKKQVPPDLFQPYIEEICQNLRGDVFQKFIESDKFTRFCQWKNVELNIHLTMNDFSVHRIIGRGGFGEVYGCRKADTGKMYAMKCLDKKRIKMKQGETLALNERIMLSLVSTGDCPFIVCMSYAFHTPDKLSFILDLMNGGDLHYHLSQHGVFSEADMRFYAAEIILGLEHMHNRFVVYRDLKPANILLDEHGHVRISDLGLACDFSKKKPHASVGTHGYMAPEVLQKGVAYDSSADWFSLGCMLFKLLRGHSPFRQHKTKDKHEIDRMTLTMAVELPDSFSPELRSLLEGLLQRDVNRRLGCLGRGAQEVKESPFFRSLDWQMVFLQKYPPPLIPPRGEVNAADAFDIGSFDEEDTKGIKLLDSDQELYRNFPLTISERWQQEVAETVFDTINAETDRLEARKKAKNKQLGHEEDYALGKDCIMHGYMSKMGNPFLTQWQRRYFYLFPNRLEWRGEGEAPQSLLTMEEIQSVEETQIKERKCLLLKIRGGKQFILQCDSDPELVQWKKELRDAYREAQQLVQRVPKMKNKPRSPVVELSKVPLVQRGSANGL

[10] = biological target: Beta-2 adrenergic receptor (Homo sapiens) (UniProt P07550); test: agonist-induced loss of surface beta2AR – cell-based, FAP fluorogen, flow cytometry, validation set, pilot screen (AID 504459;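 active = percent response above 42, roughly 3 SD of non-fluorescent test compounds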;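 also: agonist-driven loss of surface beta2AR via internalization measured by FAP dye flow cytometry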); settings: Am2.2-beta2AR cells, at 10 µM, stronger effect = higher value
Chain of Beta-2 adrenergic receptor (Homo sapiens) (P07550 whole entry, looked up): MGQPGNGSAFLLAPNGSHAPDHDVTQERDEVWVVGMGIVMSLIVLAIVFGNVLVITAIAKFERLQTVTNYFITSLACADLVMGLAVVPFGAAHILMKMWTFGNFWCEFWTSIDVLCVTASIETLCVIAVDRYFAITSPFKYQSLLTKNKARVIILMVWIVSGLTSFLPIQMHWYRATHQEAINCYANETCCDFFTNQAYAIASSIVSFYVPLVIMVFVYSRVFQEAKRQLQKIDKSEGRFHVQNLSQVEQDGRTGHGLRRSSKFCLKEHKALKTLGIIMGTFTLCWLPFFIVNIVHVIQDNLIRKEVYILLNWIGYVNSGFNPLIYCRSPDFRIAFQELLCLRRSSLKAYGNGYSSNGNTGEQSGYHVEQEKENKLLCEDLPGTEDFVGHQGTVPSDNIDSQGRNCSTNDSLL

[11] = biological target: AP-2 complex subunit beta (Homo sapiens) (UniProt P63010); test: beta-arrestin/AP2 interaction blockers – biochemical, validation set, GST-AP2 beads, flow cytometry, pilot screen (AID 504541;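 active = inhibition above 54%, about 3 SD of non-fluorescent compounds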;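 also: AP2 carries R879A mutation and is captured from E. coli lysate; bead-bound FITC arrestin peptide fluorescence measuring arrestin peptide binding to AP2; 0% = DMSO wells and 100% = excess unlabeled arrestin peptide control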); settings: FITC arrestin peptide, at 10 µM, stronger effect = higher value, AP2 beta2 appendage fragment, R879A mutant
Chain of AP-2 complex subunit beta (Homo sapiens) (P63010 whole entry, looked up, the tested form may be a part, one chain of several): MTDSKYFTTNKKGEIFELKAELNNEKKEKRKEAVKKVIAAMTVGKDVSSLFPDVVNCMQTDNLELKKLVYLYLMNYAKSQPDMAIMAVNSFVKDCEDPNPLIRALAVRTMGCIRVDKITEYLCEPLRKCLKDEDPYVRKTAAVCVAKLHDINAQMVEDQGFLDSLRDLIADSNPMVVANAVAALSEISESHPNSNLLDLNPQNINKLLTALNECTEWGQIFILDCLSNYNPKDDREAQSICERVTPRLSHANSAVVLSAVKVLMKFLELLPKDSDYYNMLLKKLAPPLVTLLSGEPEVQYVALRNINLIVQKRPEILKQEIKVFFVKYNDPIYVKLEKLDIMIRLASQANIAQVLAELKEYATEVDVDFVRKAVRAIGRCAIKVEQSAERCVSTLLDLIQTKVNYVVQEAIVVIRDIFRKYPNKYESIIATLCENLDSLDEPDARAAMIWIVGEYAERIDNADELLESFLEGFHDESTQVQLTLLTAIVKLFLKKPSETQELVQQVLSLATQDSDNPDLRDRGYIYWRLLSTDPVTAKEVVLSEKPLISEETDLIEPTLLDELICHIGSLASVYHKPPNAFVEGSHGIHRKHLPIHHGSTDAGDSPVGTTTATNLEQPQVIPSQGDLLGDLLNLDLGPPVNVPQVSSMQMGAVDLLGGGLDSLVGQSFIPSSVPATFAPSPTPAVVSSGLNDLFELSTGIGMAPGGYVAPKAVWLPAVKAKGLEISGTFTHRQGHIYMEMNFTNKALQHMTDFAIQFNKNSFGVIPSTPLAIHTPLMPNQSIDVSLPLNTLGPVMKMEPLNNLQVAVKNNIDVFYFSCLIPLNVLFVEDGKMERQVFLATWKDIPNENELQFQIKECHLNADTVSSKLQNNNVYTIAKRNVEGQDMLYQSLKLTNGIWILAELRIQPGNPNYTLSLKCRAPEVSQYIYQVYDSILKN

[12] = cytosolic pH regulators acting via V-ATPase – S. cerevisiae, pHLuorin, HTS validation (AID 504600; in the data active = response above about 15%;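 also: plate controls were DMSO for no effect and reference compound for full effect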); settings: V-ATPase proton transport, at 10 µM, stronger effect = higher value
[13] = system: anti-desmoglein-3 scFv antibody binding to human DSG3; test: blockers of pathogenic pemphigus antibody–desmoglein-3 binding – biochemical, validation compound set, bead-based, flow cytometry, pilot screen (AID 588368;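 active = binding below the plate cutoff, the plate median minus 3 SD, with a reading above zero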;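 also: signal is the median channel fluorescence of bead-bound GFP antibody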); settings: Protein G beads, DSG3-Fc, scFv-GFP binding, at 10 µM, stronger effect = lower value
[14] = Nile Red efflux blockade in pump-expressing yeast – validation compound set, multiplex, phenotypic, pilot screen (AID 588506;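 active = efflux inhibition above 0.42, the validation set average plus 4 SD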;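 also: Nile Red retained in cells so higher fluorescence means more efflux inhibition; 0 = negative control wells and 1 = enniatin B 25 µM full block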); settings: S. cerevisiae pump-expressing triplex, Nile Red efflux flow cytometry; at 10 µM; stronger effect = higher value; the pumps come from Candida albicans
[15] = biological target: ATP-binding cassette sub-family B member 6 (Homo sapiens) (UniProt Q9NP58); test: blockers of ABCB6-driven porphyrin uptake – K562-ABCB6 cells, flow cytometry, validation set, pilot screen (AID 588550;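 active = inhibition above the screen-wide mean plus 3 SD, about 51%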;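 also: 0% = DMSO wells and 100% = benzethonium chloride 70 µM positive control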); settings: K562-ABCB6 porphyrin accumulation, 1 h, at 10 µM, stronger effect = higher value
Chain of ATP-binding cassette sub-family B member 6 (Homo sapiens) (Q9NP58 whole entry, looked up): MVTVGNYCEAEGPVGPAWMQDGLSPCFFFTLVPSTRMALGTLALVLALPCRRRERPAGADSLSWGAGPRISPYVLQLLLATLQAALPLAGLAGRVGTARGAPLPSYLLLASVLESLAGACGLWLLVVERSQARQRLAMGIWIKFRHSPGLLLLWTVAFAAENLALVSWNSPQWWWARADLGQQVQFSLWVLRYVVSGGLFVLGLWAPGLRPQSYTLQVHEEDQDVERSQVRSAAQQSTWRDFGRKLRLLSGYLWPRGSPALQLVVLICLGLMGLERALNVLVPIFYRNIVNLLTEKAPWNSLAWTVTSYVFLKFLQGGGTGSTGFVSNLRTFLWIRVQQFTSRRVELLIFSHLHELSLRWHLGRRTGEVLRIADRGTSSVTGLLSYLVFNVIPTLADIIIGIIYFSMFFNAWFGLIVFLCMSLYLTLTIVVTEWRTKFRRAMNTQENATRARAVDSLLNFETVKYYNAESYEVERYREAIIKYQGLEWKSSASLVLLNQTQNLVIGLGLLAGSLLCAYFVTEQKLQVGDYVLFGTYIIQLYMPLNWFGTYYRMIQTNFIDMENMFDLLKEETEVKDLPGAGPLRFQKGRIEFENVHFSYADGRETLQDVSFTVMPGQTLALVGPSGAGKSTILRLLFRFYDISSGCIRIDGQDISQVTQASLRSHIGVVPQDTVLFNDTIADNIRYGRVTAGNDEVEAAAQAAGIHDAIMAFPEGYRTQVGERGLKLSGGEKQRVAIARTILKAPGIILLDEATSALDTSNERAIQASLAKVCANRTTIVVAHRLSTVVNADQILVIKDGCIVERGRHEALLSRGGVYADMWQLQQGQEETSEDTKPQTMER

[16] = AML differentiation inducers, ER-HoxA9 marrow cells – cell-based, GFP/MAC1 double positive, flow cytometry, validation set, primary screen (AID 588685;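 active = differentiation response of at least 50%, scaled between solvent and reference control, from cells with both markers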;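 also: compound exposure lasts four days before antibody staining and flow analysis; 0% = DMSO wells and 100% = 5 µM fulvestrant positive control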); settings: stronger effect = higher value, normalized: vehicle 0, fulvestrant 100

Row | Structure (SMILES) | percent of DMSO control GFP [1] | GFP response vs DMSO [2] | percent response of DMSO control [3] | GFP response vs DMSO [4] | GFP response, % of DMSO [5] | double positive events [6] | vesicle binding response [6] | inhibition [7] | superoxide response (% of plate) [8] | aptamer binding inhibition [9] | response [10] | inhibition [11] | response [12] | binding (% of control) [13] | efflux inhibition (fraction of control) [14] | inhibition [15] | differentiation response [16]
1 | CCN(CC)CCNC(=O)c1ccc(NC(C)=O)cc1 | 99.4% (inactive) | 108% (inactive) and 103% (inactive) | 101% (inactive) | 89.4% (inactive) and 90.7% (inactive) | 99.2% (inactive) and 100% (inactive) | 63.2% and 61.4% | 4990% (inactive) and 247% (inactive) | 1.62% (inactive) and -0.45% (inactive) | 100% (inactive) and 103% (inactive) | 3% (inactive) and -3% (inactive) | -11.2% (inactive) and -2.15% (inactive) | -11.4% (inactive) and 6.7% (inactive) | -1.96% (inactive) and 1.62% (inactive) | 95.9% (inactive) and 97.4% (inactive) | 0.02 (inactive) and -0.04 (inactive) | -3% (inactive) and 3% (inactive) | -6.6% (inactive) and 20.8% (inactive)
2 | Nc1nc(Cl)nc2c1ncn2[C@H]1C[C@H](O)[C@@H](CO)O1 | 99.2% (inactive) | 102% (inactive) | 106% (inactive) | 104% (inactive) | 114% (inactive) | 63.3% | 225% (inactive) | 0.59% (inactive) | 86.7% (inactive) | 7% (inactive) | -24.5% (inactive) | 27.9% (inactive) | 2.75% (inactive) | 103% (inactive) | 0 (inactive) | -1% (inactive) | -9.91% (inactive)
3 | Cc1ccc(S(=O)(=O)n2ccnc2)cc1C | 98.4% (inactive) | 112% (inactive) | 99.6% (inactive) | 108% (inactive) | 121% (inactive) | 60.3% | 160% (inactive) | 6.55% (inactive) | 95.2% (inactive) | 1% (inactive) | -20.5% (inactive) | -13.3% (inactive) | 1.99% (inactive) | 102% (inactive) | -0.09 (inactive) | 3% (inactive) | -2.03% (inactive)
4 | O=C(/C=C/Sc1ccccc1)c1ccccc1 | 106% (inactive) | 101% (inactive) | 100% (inactive) | 112% (inactive) | 94.6% (inactive) | 63.9% | 263% (inactive) | -15% (inactive) | 109% (inactive) | -1% (inactive) | 28.9% (inactive) | 14.1% (inactive) | -5.17% (inactive) | 103% (inactive) | -0.01 (inactive) | -13% (inactive) | 37.4% (inactive)
5 | CCC(C)NCCOc1ccccc1C (stereo not drawn) | 104% (inactive) | 101% (inactive) | 105% (inactive) | 97% (inactive) | 108% (inactive) | 61.2% | 115% (inactive) | 5.61% (inactive) | 104% (inactive) | -4% (inactive) | -6.41% (inactive) | 29% (inactive) | -2.79% (inactive) | 96.8% (inactive) | -0.61 (inactive) | 12% (inactive) | -16.3% (inactive)
6 | CCc1cc(=O)oc2cc3occ(-c4ccc(OC)c(F)c4)c3cc12 | 96.8% (inactive) | 116% (inactive) | 111% (inactive) | 93% (inactive) | 87.7% (inactive) | 60.2% | 260% (inactive) | 16.2% (inactive) | 88% (inactive) | -1% (inactive) | 25.5% (inactive) | 6.17% (inactive) | 0.45% (inactive) | 107% (inactive) | 0.63 (active) | 15% (inactive) | 10.6% (inactive)
7 | COc1cccc(NC(=O)C2CC(=O)OC23CCOC(C)(C)C3)c1 (stereo not drawn) | 93.7% (inactive) | 137% (inactive) | 95.2% (inactive) | 80.9% (inactive) | 94.2% (inactive) | 58.3% | 24.9% (inactive) | 19.1% (inactive) | 88.5% (inactive) | 2% (inactive) | -4.19% (inactive) | 0.76% (inactive) | -0.08% (inactive) | 101% (inactive) | -0.13 (inactive) | 9% (inactive) | -2.46% (inactive)
8 | OC12CCCCC1C(c1ccc3c(c1)OCO3)N(Cc1cccc(F)c1)CC2 (stereo not drawn) | 103% (inactive) | 90.9% (inactive) | 113% (inactive) | 94% (inactive) | 101% (inactive) | 61.7% | 234% (inactive) | -5.64% (inactive) | 97.9% (inactive) | 3% (inactive) | -6.32% (inactive) | 7.03% (inactive) | -0.75% (inactive) | 104% (inactive) | -0.01 (inactive) | 0% (inactive) | -10.5% (inactive)
9 | CN1C(=O)NC(c2ccc(O)cc2)C2=C1CN(c1cccc3ccccc13)C2=O (stereo not drawn) | 102% (inactive) | 107% (inactive) | 106% (inactive) | 94% (inactive) | 100% (inactive) | 64% | 229% (inactive) | -1.49% (inactive) | 94.5% (inactive) | 0% (inactive) | -19.6% (inactive) | 3.73% (inactive) | -0.13% (inactive) | 99.8% (inactive) | -0.23 (inactive) | -6% (inactive) | 7.09% (inactive)
